From PubChem BioAssay (NCATS)
“And” between values parts separate entries of the source, which are not always exact repeats. Identical values can stand only once. Inconclusive results are not listed. The source made the active and inactive calls. The call rests on the fitted dose curve; in most records, active means well fitted curve in the direction sought with a large enough effect; inconclusive means small, poorly fitted or top-dose-only effect, or another doubt; inactive means no such curve, though single readings can be large; an effect the other way counts as inactive or inconclusive.

Assays:
[1] = qHTS of pediatric cancer cell lines to identify multiple opportunities for drug repurposing: Primary screen for U-2 OS cells (AID 1347096); further: nearly all actives have a fitted effect of over 50% in size
Summary of the method: (§1)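 Cells (500-1,000/well) rested 5 h, then received compounds for 48 h; metabolically active cells were measured by CellTiter-Glo luminescence. Final concentrations spanned up to 46 µM (MIPE, 11-point) or 0.59 nM-46 µM (NPC, 8-point) in primary screens, 11-point in follow-ups.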

[2] = qHTS of pediatric cancer cell lines to identify multiple opportunities for drug repurposing: Primary screen for Saos-2 cells (AID 1347097); further: nearly all actives have a fitted effect of over 40% in size
Summary of the method: (§2)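 Quantitative HTS format: each compound titrated (MIPE 11 points from 0.78 nM, NPC 8 points from 0.59 nM) onto cells plated 5 hours earlier. After 48 h at 37 degrees C, CellTiter-Glo luminescence was recorded.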

[3] = qHTS of pediatric cancer cell lines to identify multiple opportunities for drug repurposing: Primary screen for NB1643 cells (AID 1347099); further: nearly all actives have a fitted effect of over 50% in size
Summary of the method: as §2

[4] = qHTS of pediatric cancer cell lines to identify multiple opportunities for drug repurposing: Primary screen for LAN-5 cells (AID 1347100)
Summary of the method: as §1

[5] = qHTS of pediatric cancer cell lines to identify multiple opportunities for drug repurposing: Primary screen for BT-12 cells (AID 1347101); further: nearly all actives have a fitted effect of over 25% in size
Summary of the method: as §1

[6] = qHTS of pediatric cancer cell lines to identify multiple opportunities for drug repurposing: Primary screen for Rh18 cells (AID 1347102); further: nearly all actives have a fitted effect of over 65% in size
Summary of the method: as §1

[7] = qHTS of pediatric cancer cell lines to identify multiple opportunities for drug repurposing: Primary screen for OHS-50 cells (AID 1347103); further: nearly all actives have a fitted effect of over 40% in size
Summary of the method: as §1

[8] = qHTS of pediatric cancer cell lines to identify multiple opportunities for drug repurposing: Primary screen for RD cells (AID 1347104); further: nearly all actives have a fitted effect of over 55% in size
Summary of the method: as §2

[9] = qHTS of pediatric cancer cell lines to identify multiple opportunities for drug repurposing: Primary screen for MG 63 (6-TG R) cells (AID 1347105); further: nearly all actives have a fitted effect of over 50% in size
Summary of the method: as §2

[10] = qHTS of pediatric cancer cell lines to identify multiple opportunities for drug repurposing: Primary screen for SK-N-SH cells (AID 1347098); further: nearly all actives have a fitted effect of over 65% in size
Summary of the method: as §1

Measured: Potency
Potency means the concentration at half of the fitted maximal effect.

O=C(O)c1cc(=O)[nH]c(=O)[nH]1
not listed: [10]
inactive: all other assays above

O=C(NCC1CN(c2ccc(N3CCOCC3=O)cc2)C(=O)O1)c1ccc(Cl)s1 (centres undefined)
not listed: [3] | [5] | [6]
inactive: all other assays above

Nc1[nH]c(=O)ncc1F
not listed: [4] | [6] | [10]
inactive: all other assays above

CCCc1cc(C(N)=S)ccn1
not listed: [10]
inactive: all other assays above

NC(N)=NC(N)=NCCc1ccccc1
inactive: [1] | [2] | [10] | [4] | [9]
active: [5] 19.3 µM | [7] 11 µM and 3.85 µM

Cc1onc(-c2ccccc2Cl)c1C(=O)N[C@@H]1C(=O)N2[C@@H]1SC(C)(C)[C@@H]2C(=O)O
not listed: [10]
inactive: all other assays above

Nc1ccc(S(=O)(=O)Nc2ccccn2)cc1
not listed: [10]
inactive: all other assays above

O=C(O)C1CCCN(CCC=C(c2ccccc2)c2ccccc2)C1 (centres undefined)
not listed: [3] | [10]
inactive: all other assays above

CNC1CCCN(c2c(F)cc3c(=O)c(C(=O)O)cn(C4CC4)c3c2OC)C1 (centres undefined)
not listed: [3] | [10]
inactive: all other assays above

Cn1c(=O)c2c(ncn2CC(O)CO)n(C)c1=O (centres undefined)
not listed: [6] | [10]
inactive: all other assays above

CC1=C(C(=O)O)N2C(=O)[C@@H](NC(=O)C(N)c3ccccc3)[C@H]2SC1 (some centres undefined)
not listed: [6] | [10]
inactive: all other assays above

N[C@@H](C(=O)N[C@@H]1C(=O)N2C(C(=O)O)=C(Cl)CS[C@H]12)c1ccccc1
not listed: [3] | [6]
inactive: all other assays above

Cc1ccnc2c1NC(=O)c1cccnc1N2C1CC1
not listed: [3] | [10]
inactive: all other assays above

Cc1nnc(C(=O)NC(C)(C)c2nc(C(=O)NCc3ccc(F)cc3)c(O)c(=O)n2C)o1
not listed: [3] | [10]
inactive: all other assays above

O=NN(CCCl)C(=O)NC1CCCCC1
not listed: [6] | [10]
inactive: all other assays above

COc1nc(N)nc2c1ncn2[C@@H]1O[C@H](CO)[C@@H](O)[C@@H]1O
not listed: [6] | [10]
inactive: all other assays above

CO[C@@]12[C@H](COC(N)=O)C3=C(C(=O)C(C)=C(N)C3=O)N1C[C@@H]1N[C@@H]12
inactive: [1] | [2]
active: [3] 1.33 µM | [4] 335 nM and 1.05 µM | [5] 3.47 µM and 3.06 µM | [6] 18.7 µM | [7] 3.85 µM | [8] 18.8 µM and 18.7 µM | [9] 14.8 µM

CCCCS(=N)(=O)CCC(N)C(=O)O (centres undefined)
not listed: [3] | [10]
inactive: all other assays above

O=c1oc2c(O)c(O)cc3c(=O)oc4c(O)c(O)cc1c4c23
not listed: [5] | [8] | [10]
inactive: all other assays above

CC(C)C1CCC(C(=O)N[C@H](Cc2ccccc2)C(=O)O)CC1 (some centres undefined)
not listed: [6] | [10]
inactive: all other assays above

CCC(=O)O[C@]1(C(=O)CCl)[C@@H](C)C[C@H]2[C@@H]3CCC4=CC(=O)C=C[C@]4(C)[C@@]3(F)[C@@H](O)C[C@@]21C
not listed: [5] | [7] | [10]
inactive: all other assays above

COC(c1ccccc1)(c1ccccc1)[C@H](Oc1nc(C)cc(C)n1)C(=O)O
not listed: [10]
inactive: all other assays above

CN(C)CCc1c[nH]c2ccc(CS(=O)(=O)N3CCCC3)cc12
not listed: [10]
inactive: all other assays above

CCN1CCCC1CNC(=O)c1cc(S(N)(=O)=O)ccc1OC (centres undefined)
not listed: [3] | [10]
inactive: all other assays above

C1CCC(C(CC2CCCCN2)C2CCCCC2)CC1 (centres undefined)
inactive: [1]
active: [2] 13.3 µM and 33.2 µM | [3] 21.1 µM | [5] 5.5 µM and 30.6 µM | [6] 16.8 µM and 26.4 µM | [7] 13.8 µM and 19.3 µM | [8] 21.1 µM and 29.6 µM | [9] 26.6 µM

COC(=O)Nc1nc2ccc(Sc3ccccc3)cc2[nH]1
inactive: [10]
active: [1] 13.3 µM | [2] 841 nM and 2.35 µM | [4] 1.32 µM | [5] 1.74 µM and 4.32 µM | [7] 1.23 µM and 3.06 µM | [9] 668 nM and 1.18 µM

COc1cc(NCc2ccc3nc(N)nc(N)c3c2C)cc(OC)c1OC
active: [1] 3.72 µM | [2] 11.8 µM | [3] 14.8 µM | [4] 16.6 µM | [5] 2.17 µM and 55 nM | [7] 19.3 µM | [8] 4.18 µM and 119 nM
inactive: [6] | [9]

COc1ccccc1OCC(O)COC(N)=O (centres undefined)
not listed: [10]
inactive: all other assays above

Clc1ccccc1CN1CCc2sccc2C1
inactive: [1] | [3] | [6] | [8] | [9]
active: [2] 1.48 µM | [5] 1.93 µM

CC(C)C[C@H](NC(=O)[C@H](CCc1ccccc1)NC(=O)CN1CCOCC1)C(=O)N[C@@H](Cc1ccccc1)C(=O)N[C@@H](CC(C)C)C(=O)[C@@]1(C)CO1
active: [1] 1.06 µM and 1.48 µM | [2] 42.2 nM and 93.5 nM | [3] 42.2 nM and 52.6 nM | [4] 668 nM and 132 nM | [5] 87.1 nM and 137 nM | [6] 106 nM and 264 nM | [7] 61.7 nM and 109 nM | [8] 23.7 nM and 41.8 nM | [9] 42.2 nM and 59 nM

CCn1cc(C(=O)O)c(=O)c2cc(F)c(N3CCNCC3)cc21
not listed: [3] | [6]
inactive: all other assays above

CC1=CC(=O)c2ccccc2C1=O
active: [2] 18.7 µM | [4] 16.8 µM and 23.5 µM | [8] 18.7 µM
inactive: [1] | [5] | [6] | [9]

CCCCCCNC(=O)n1cc(F)c(=O)[nH]c1=O
inactive: [1] | [2] | [6] | [7] | [9]
active: [3] 5.9 µM | [4] 7.5 µM and 9.35 µM

C[C@]12C=CC(=O)C=C1CC[C@@H]1[C@@H]2C(=O)C[C@@]2(C)[C@H]1CC[C@]2(O)C(=O)CO
not listed: [3] | [10]
inactive: all other assays above

CCOCC(O)COc1ccc(NC(=O)CC[S+](C)C)cc1 (centres undefined)
not listed: [3] | [10]
inactive: all other assays above

CCOC(=O)[C@H](CCc1ccccc1)N[C@H]1CCc2ccccc2N(CC(=O)O)C1=O
inactive: [1]
active: [10] 24.1 µM | [5] 27.3 µM | [7] 24.3 µM | [8] 26.4 µM

CC(=O)[C@H]1CC[C@H]2[C@@H]3CC=C4C[C@@H](O)CC[C@]4(C)[C@H]3CC[C@]12C
inactive: [1] | [2] | [4] | [5] | [8] | [9]

CCCCOc1ccc(CC(=O)NO)cc1
active: [1] 26.6 µM | [10] 19.2 µM | [4] 23.5 µM | [8] 15 µM and 26.4 µM
inactive: [5] | [9]

CC(C)OC(=O)C(C(=O)OC(C)C)=C1SC=CS1
inactive: [1] | [2] | [4] | [5] | [8] | [9]
